# Results reported in the supplement of paper PMC8728848.
# Shown is part of a subset that was picked to be rich in the strongest signals.
# How the values were obtained:
# Experiment in all cases: glycan array binding signal (z-score within array); higher = stronger binding
# Settings in all cases: glycan notation: IUPAC condensed, linker removed
# [1] = target: Fuc(a1-2)Gal(b1-3)GlcNAc(b1-2)Man(a1-3)[Fuc(a1-2)Gal(b1-3)GlcNAc(b1-2)Man(a1-6)]Man(b1-4)GlcNAc(b1-4)GlcNAc
# Summary of the method: (§1)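 Arrays were curated from the Consortium for Functional Glycomics database, 3228 in total, and kept only where the protein sequence was available. Binding is expressed as a within-array Z-score. This score was averaged across arrays of the same protein sequence at different concentrations or buffers and across linkers, and negative values can be read as non-binding.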
# [2] = target: Fuc(a1-2)Gal(b1-3)GlcNAc(b1-2)Man(a1-3)[Fuc(a1-2)Gal(b1-3)GlcNAc(b1-2)Man(a1-6)]Man(b1-4)GlcNAc(b1-4)[Fuc(a1-6)]GlcNAc
# Summary of the method: as §1
# [3] = target: Fuc(a1-2)Gal(b1-4)Fuc(a1-3)]GlcNAc(b1-2)Man(a1-3)[Fuc(a1-2)Gal(b1-4)[Fuc(a1-3)]GlcNAc(b1-2)Man(a1-6)]Man(b1-4)GlcNAc(b1-4)GlcNAc
# Summary of the method: as §1
# Fuc(a1-2)Gal(b1-4)Glc = target: Fuc(a1-2)Gal(b1-4)Glc
# Summary of the method: as §1
# [4] = target: Fuc(a1-2)Gal(b1-4)GlcNAc(b1-2)Man(a1-3)[Fuc(a1-2)Gal(b1-4)GlcNAc(b1-2)Man(a1-6)]Man(b1-4)GlcNAc(b1-4)[Fuc(a1-6)]GlcNAc
# Summary of the method: as §1
# [5] = target: Fuc(a1-2)[Gal(a1-3)]Gal(b1-3)GlcNAc(b1-3)GalNAc
# Summary of the method: as §1
# [6] = target: Fuc(a1-2)[Gal(a1-3)]Gal(b1-4)GlcNAc(b1-2)Man(a1-3)[Fuc(a1-2)[Gal(a1-3)]Gal(b1-4)GlcNAc(b1-2)Man(a1-6)]Man(b1-4)GlcNAc(b1-4)[Fuc(a1-6)]GlcNAc
# Summary of the method: as §1
# [7] = target: Fuc(a1-2)[Gal(a1-3)]Gal(b1-4)GlcNAc(b1-3)[Fuc(a1-2)[Gal(a1-3)]Gal(b1-4)GlcNAc(b1-6)]GalNAc
# Summary of the method: as §1
# [8] = target: Fuc(a1-2)[GalNAc(a1-3)]Gal(b1-4)GlcNAc(b1-3)Gal(b1-4)GlcNAc
# Summary of the method: as §1
# [9] = target: Fuc(a1-2)[GalNAc(a1-3)]Gal(b1-4)GlcNAc(b1-3)[Fuc(a1-2)[GalNAc(a1-3)]Gal(b1-4)GlcNAc(b1-6)]GalNAc
# Summary of the method: as §1
# [10] = target: Fuc(a1-2)[GalNAc(a1-3)]Gal(b1-4)GlcNAc(b1-6)GalNAc
# Summary of the method: as §1
# [11] = target: Fuc(a1-2)[GalNAc(a1-3)]Gal(b1-4)[Fuc(a1-3)]GlcNAc
# Summary of the method: as §1
# [12] = target: Fuc(a1-3)[Gal(b1-4)]GlcNAc
# Summary of the method: as §1
# [13] = target: Fuc(a1-3)[Gal3S(b1-4)]GlcNAc6S
# Summary of the method: as §1
# Gal(a1-3)Gal(b1-3)GlcNAc = target: Gal(a1-3)Gal(b1-3)GlcNAc
# Summary of the method: as §1
# [14] = target: Gal(a1-3)Gal(b1-3)GlcNAc(b1-2)Man(a1-3)[Gal(a1-3)Gal(b1-3)GlcNAc(b1-2)Man(a1-6)]Man(b1-4)GlcNAc(b1-4)GlcNAc
# Summary of the method: as §1
# [15] = target: Gal(a1-3)Gal(b1-4)GlcNAc(b1-3)GalNAc
# Summary of the method: as §1
# Gal(a1-3)GalNAc = target: Gal(a1-3)GalNAc
# Summary of the method: as §1
# [16] = target: Gal(a1-4)Gal(b1-3)GlcNAc(b1-2)Man(a1-3)[Gal(a1-4)Gal(b1-3)GlcNAc(b1-2)Man(a1-6)]Man(b1-4)GlcNAc(b1-4)GlcNAc
# Summary of the method: as §1
# [17] = target: Gal(b1-3)GlcNAc(b1-2)Man(a1-3)[GlcNAc(b1-4)][Gal(b1-3)GlcNAc(b1-2)Man(a1-6)]Man(b1-4)GlcNAc(b1-4)GlcNAc
# Summary of the method: as §1
# [18] = target: Gal(b1-3)GlcNAc(b1-3)Gal(b1-4)GlcNAc(b1-2)Man(a1-3)[Gal(b1-3)GlcNAc(b1-3)Gal(b1-4)GlcNAc(b1-2)Man(a1-6)]Man(b1-4)GlcNAc(b1-4)GlcNAc
# Summary of the method: as §1
# [19] = target: Gal(b1-4)GlcNAc(b1-2)Man(a1-3)[GlcNAc(b1-4)][Gal(b1-4)GlcNAc(b1-2)Man(a1-6)]Man(b1-4)GlcNAc(b1-4)GlcNAc
# Summary of the method: as §1
# [20] = target: Gal(b1-4)GlcNAc(b1-2)[Gal(b1-4)GlcNAc(b1-6)]Man(a1-6)[Gal(b1-4)GlcNAc(b1-2)Man(a1-3)]Man(b1-4)GlcNAc(b1-4)GlcNAc
# Summary of the method: as §1
# [21] = target: Gal(b1-4)GlcNAc(b1-3)Gal(b1-4)GlcNAc
# Summary of the method: as §1
# Gal6S(b1-4)GlcNAc = target: Gal6S(b1-4)GlcNAc
# Summary of the method: as §1
# GlcNAc(b1-3)Gal = target: GlcNAc(b1-3)Gal
# Summary of the method: as §1
# GlcNAc(b1-4)GlcNAc = target: GlcNAc(b1-4)GlcNAc
# Summary of the method: as §1
# [22] = target: GlcNAc6S(b1-3)Gal(b1-4)GlcNAc
# Summary of the method: as §1
# [23] = target: Neu5Ac(a2-3)Gal(b1-3)GalNAc
# Summary of the method: as §1
# [24] = target: Neu5Ac(a2-3)Gal(b1-3)GalNAc(b1-3)Gal(a1-4)Gal(b1-4)Glc
# Summary of the method: as §1
# [25] = target: Neu5Ac(a2-3)Gal(b1-3)GlcNAc(b1-2)Man(a1-3)[GlcNAc(b1-4)][Neu5Ac(a2-3)Gal(b1-3)GlcNAc(b1-2)Man(a1-6)]Man(b1-4)GlcNAc(b1-4)GlcNAc
# Summary of the method: as §1
# [26] = target: Neu5Ac(a2-3)Gal(b1-3)[Fuc(a1-4)]GlcNAc
# Summary of the method: as §1
# Neu5Ac(a2-3)Gal(b1-4)Glc = target: Neu5Ac(a2-3)Gal(b1-4)Glc
# Summary of the method: as §1
# [27] = target: Neu5Ac(a2-3)Gal6S(b1-4)GlcNAc
# Summary of the method: as §1
# [28] = target: Neu5Ac(a2-3)Gal6S(b1-4)[Fuc(a1-3)]GlcNAc
# Summary of the method: as §1
# [29] = target: Neu5Ac(a2-3)[Neu5Ac(a2-6)]GalNAc
# Summary of the method: as §1
# [30] = target: Neu5Ac(a2-6)Gal(b1-4)GlcNAc(b1-2)Man(a1-3)[GlcNAc(b1-4)][Neu5Ac(a2-6)Gal(b1-4)GlcNAc(b1-2)Man(a1-6)]Man(b1-4)GlcNAc(b1-4)GlcNAc
# Summary of the method: as §1
# [31] = target: Neu5Ac(a2-6)Gal(b1-4)GlcNAc(b1-2)Man(a1-6)[Gal(b1-4)GlcNAc(b1-2)Man(a1-3)]Man(b1-4)GlcNAc(b1-4)GlcNAc
# Summary of the method: as §1
# [32] = target: Neu5Ac(b2-6)Gal(b1-4)GlcNAc
# Summary of the method: as §1
binder,measurement,setting,value
"LgFlo1 (Saccharomyces pastorianus), B3IUA8 (protein) SGSTQACLPVGSRKNGMNVNFYKYSLQDSTTYSDPQYMAYKYSDTKKLGSVSGQTHLSIYYGPNTAFWNTASWSSDLFGFYTTPTNVTVEMTGYFLPPQTGSYTFKFATVDDSAILSVGGSIAFECCAQEQPPITSTDFTINGIKPWDAATPTDIKGSTYMYAGYYYPIKIVYSNAKALARLPVSVVLPDGTEVNDDFEGYVYSFDDDLSQSNCTIPDPSKHTTS",glycan array binding signal (z-score),[1],2.1
same,glycan array binding signal (z-score),[2],3.52
same,glycan array binding signal (z-score),[3],4.98
same,glycan array binding signal (z-score),Fuc(a1-2)Gal(b1-4)Glc,-0.137
same,glycan array binding signal (z-score),[4],0.313
same,glycan array binding signal (z-score),[5],11.9
same,glycan array binding signal (z-score),[6],11.9
same,glycan array binding signal (z-score),[7],2.44
same,glycan array binding signal (z-score),[8],-0.328
same,glycan array binding signal (z-score),[9],1.81
same,glycan array binding signal (z-score),[10],-0.114
same,glycan array binding signal (z-score),[11],0.711
same,glycan array binding signal (z-score),[12],0.072
same,glycan array binding signal (z-score),[13],0.042
same,glycan array binding signal (z-score),Gal(a1-3)Gal(b1-3)GlcNAc,2.47
same,glycan array binding signal (z-score),[14],0.576
same,glycan array binding signal (z-score),[15],-0.146
same,glycan array binding signal (z-score),Gal(a1-3)GalNAc,-0.152
same,glycan array binding signal (z-score),[16],1.89
same,glycan array binding signal (z-score),[17],0.784
same,glycan array binding signal (z-score),[18],-0.078
same,glycan array binding signal (z-score),[19],-0.121
same,glycan array binding signal (z-score),[20],0.549
same,glycan array binding signal (z-score),[21],-0.291
same,glycan array binding signal (z-score),Gal6S(b1-4)GlcNAc,-0.114
same,glycan array binding signal (z-score),GlcNAc(b1-3)Gal,-0.087
same,glycan array binding signal (z-score),GlcNAc(b1-4)GlcNAc,-0.042
same,glycan array binding signal (z-score),[22],-0.317
same,glycan array binding signal (z-score),[23],5.83
same,glycan array binding signal (z-score),[24],-0.329
same,glycan array binding signal (z-score),[25],-0.135
same,glycan array binding signal (z-score),[26],-0.245
same,glycan array binding signal (z-score),Neu5Ac(a2-3)Gal(b1-4)Glc,1.97
same,glycan array binding signal (z-score),[27],-0.229
same,glycan array binding signal (z-score),[28],-0.151
same,glycan array binding signal (z-score),[29],-0.356
same,glycan array binding signal (z-score),[30],-0.203
same,glycan array binding signal (z-score),[31],-0.38
same,glycan array binding signal (z-score),[32],-0.214
